Molecules are shown by their SMILES.

These results are taken from ChEMBL document CHEMBL1961873, “Compounds: GSK PKIS; Assays: Nanosyn kinase panel” (2012).

Rho-associated protein kinase 1 (Homo sapiens), sequence (Q13464 2-1354 limits assumed): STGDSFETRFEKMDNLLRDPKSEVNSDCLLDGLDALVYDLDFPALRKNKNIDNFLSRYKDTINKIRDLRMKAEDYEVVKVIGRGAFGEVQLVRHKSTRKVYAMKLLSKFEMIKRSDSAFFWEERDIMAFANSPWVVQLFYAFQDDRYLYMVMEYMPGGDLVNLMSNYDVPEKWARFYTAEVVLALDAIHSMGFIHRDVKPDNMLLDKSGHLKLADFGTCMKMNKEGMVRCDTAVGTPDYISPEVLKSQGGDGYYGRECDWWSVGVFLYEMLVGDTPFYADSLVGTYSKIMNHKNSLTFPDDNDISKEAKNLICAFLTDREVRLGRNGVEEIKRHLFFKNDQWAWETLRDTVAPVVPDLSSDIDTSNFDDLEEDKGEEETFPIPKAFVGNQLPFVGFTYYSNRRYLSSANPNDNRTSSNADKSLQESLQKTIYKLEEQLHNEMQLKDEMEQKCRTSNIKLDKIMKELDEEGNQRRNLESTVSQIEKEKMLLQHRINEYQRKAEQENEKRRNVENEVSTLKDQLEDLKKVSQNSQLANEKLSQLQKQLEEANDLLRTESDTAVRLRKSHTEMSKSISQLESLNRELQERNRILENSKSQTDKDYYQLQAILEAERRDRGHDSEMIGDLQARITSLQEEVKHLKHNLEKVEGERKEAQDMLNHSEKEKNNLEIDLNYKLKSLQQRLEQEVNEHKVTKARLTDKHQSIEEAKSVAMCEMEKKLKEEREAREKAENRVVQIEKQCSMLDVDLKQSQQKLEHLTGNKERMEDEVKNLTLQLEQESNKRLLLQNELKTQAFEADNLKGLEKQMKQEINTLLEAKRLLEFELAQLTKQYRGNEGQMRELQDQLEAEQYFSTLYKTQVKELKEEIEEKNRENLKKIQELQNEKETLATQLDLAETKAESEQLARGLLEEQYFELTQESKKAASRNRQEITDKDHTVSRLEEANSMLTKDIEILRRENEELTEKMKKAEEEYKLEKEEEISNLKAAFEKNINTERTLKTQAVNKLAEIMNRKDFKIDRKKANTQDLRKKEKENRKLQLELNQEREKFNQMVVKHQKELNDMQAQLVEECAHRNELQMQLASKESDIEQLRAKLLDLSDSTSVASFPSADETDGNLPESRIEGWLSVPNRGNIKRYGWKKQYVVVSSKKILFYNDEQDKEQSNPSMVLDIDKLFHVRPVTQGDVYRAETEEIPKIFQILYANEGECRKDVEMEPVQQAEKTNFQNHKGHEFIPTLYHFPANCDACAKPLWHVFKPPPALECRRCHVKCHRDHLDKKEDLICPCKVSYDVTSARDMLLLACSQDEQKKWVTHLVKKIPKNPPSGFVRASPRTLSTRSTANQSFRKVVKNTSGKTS

The first experiment concerns the target Rho-associated protein kinase 1 (Homo sapiens) (UniProt Q13464). As to conditions: at 1 µM.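 Further: reported values are mean percent inhibition of ROCK1.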
As to `[O-][S+]1CCN(Cc2ccc(-c3ccc4ncnc(Nc5ccc(OCc6cccc(F)c6)c(Cl)c5)c4c3)o2)CC1`, the inhibition stood at 4.37%. On the same count and under the same terms, with `COc1ccc(-c2nn3ncccc3c2-c2ccnc(Nc3ccc4c(c3)OCCO4)n2)cc1` the figure was 0.84%; with `FC(F)(F)c1cccc(-c2nn3ncccc3c2-c2ccnc(Nc3ccc4c(c3)OCCO4)n2)c1`, 2.47%; with `CNC(=O)c1cc(-c2ccc(F)cc2)cc(-c2ccc(S(=O)(=O)N3CCCC3)cc2)c1N`, 1.95%. Same read-out and setting: with `CNC(=O)c1cccc(C#Cc2cncnc2Nc2ccc(OCc3cccc(F)c3)c(Cl)c2)c1` the figure was -0.1%; with `CCOc1ccc2c(-c3ccnc(Nc4cccc(C(F)(F)F)c4)n3)cnn2n1`, -1%. Same read-out and setting: next, `CC(C)(CO)CNC(=O)c1ccc2c(c1)/C(=N/Nc1ccc(S(N)(=O)=O)cc1)C(=O)N2`: 5.01%; `Cc1ccc(O)cc1Nc1ccnc2cc(-c3ccccn3)ccc12`: 3.92%; `COC(=O)c1sc(-n2cnc3cc(OC)c(OC)cc32)cc1OCc1ccccc1C(F)(F)F`: 1.93%. `CC(=O)Nc1cccc(C#Cc2cncnc2Nc2ccc(OCc3cccc(F)c3)c(Cl)c2)c1`: the inhibition turned out to be 0.67%.

Take `Fc1cccc(COc2ccc(Nc3ncnc4sc(-c5ccco5)cc34)cc2Cl)c1`: the inhibition is 2.72%.

Take `COc1cc2ncn(-c3cc(OCc4ccccc4C(F)(F)F)c(C(=O)N(C)C)s3)c2cc1OC`: the inhibition worked out at 0.34%.

On to `COc1cc2c(cc1Nc1nc(Nc3ccsc3C(N)=O)c3cc[nH]c3n1)N(C(=O)CN(C)C)CCC2(C)C`, for which the inhibition came out at 66.5%.

For `Nc1ncc(-c2cccc(S(N)(=O)=O)c2)c2scc(-c3ccc(F)c(Cl)c3)c12`, the inhibition stood at 1.47%.

As to `O=C(Nc1n[nH]c2cc(-c3ccc(F)cc3)ccc12)C1CC1`, the inhibition was 9.51%.

Consider `Cc1cccc(Nc2ncc(-c3ccccc3)o2)c1`, for which the inhibition is 4.38%.

`CCCN(CCS(C)(=O)=O)Cc1ccc(-c2ccc3ncnc(Nc4ccc(OCc5cccc(F)c5)c(Cl)c4)c3c2)o1`: the inhibition is 0.05%. The same measure, in the same setting: with `N#Cc1c(NC(=O)CN2CCOCC2)sc2c1CCCC2` the figure was 0.87%.

For the next experiment, the target named is Rho-associated protein kinase 2 (Homo sapiens) (UniProt O75116). As to conditions: at 0.1 µM.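 Further: values are averaged inhibition readings.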
Rho-associated protein kinase 2 (Homo sapiens), sequence (O75116 whole entry, looked up): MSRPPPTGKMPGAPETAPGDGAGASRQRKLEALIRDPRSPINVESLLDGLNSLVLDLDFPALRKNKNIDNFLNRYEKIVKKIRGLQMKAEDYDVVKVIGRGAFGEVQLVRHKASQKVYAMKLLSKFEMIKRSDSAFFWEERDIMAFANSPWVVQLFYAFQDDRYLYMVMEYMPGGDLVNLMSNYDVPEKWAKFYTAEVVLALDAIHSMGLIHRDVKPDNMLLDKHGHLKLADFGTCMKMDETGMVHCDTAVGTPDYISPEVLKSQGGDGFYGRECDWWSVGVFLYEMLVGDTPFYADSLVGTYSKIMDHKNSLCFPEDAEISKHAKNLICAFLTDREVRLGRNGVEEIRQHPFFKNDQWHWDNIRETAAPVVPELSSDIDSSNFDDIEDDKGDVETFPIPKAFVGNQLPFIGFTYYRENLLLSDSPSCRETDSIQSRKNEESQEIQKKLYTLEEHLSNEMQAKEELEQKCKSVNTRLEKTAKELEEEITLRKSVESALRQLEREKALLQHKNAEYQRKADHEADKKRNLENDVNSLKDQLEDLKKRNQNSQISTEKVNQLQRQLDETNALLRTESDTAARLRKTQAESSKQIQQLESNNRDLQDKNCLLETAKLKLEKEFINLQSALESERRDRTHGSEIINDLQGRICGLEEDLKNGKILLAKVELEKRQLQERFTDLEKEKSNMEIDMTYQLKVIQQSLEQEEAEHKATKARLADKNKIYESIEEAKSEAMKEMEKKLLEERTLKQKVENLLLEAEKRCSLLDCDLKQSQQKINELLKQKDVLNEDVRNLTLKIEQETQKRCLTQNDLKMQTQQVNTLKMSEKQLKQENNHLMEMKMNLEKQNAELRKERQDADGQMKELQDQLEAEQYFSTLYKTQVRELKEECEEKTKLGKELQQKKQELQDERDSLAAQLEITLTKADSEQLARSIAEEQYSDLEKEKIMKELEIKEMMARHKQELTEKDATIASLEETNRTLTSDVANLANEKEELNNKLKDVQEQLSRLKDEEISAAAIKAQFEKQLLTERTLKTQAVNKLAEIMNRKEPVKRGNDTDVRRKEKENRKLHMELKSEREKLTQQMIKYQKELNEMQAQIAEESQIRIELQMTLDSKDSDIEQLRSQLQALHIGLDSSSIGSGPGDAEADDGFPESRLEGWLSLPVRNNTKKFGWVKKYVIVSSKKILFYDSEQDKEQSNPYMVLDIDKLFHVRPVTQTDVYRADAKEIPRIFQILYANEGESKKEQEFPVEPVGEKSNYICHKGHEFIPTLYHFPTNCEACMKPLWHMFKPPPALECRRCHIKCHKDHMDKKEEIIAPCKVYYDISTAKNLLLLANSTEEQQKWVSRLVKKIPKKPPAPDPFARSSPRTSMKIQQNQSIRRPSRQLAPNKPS
On to `Cc1cccc2c1NC(=O)/C2=N\Nc1ccc(S(N)(=O)=O)cc1`, for which the inhibition came out at 3.93%. With `Clc1ccc(-c2nn3ncccc3c2-c2ccnc(Nc3ccccc3)n2)cc1`, the inhibition came out at 2.19%. Same read-out and setting: with `COc1ccc(-c2cc(-c3c[nH]nc3-c3ccccn3)ccn2)cc1` the figure was 4.88%.

As for `NS(=O)(=O)c1ccc(Nc2ncc(-c3ccccc3)o2)cc1`, the inhibition came to 4.4%.

As for `c1ccc(-c2nc3n(c2-c2ccc4c(c2)OCO4)CCC3)nc1`, the inhibition came out at 5.54%. Same read-out and setting: next, `N#Cc1c(NC(=O)c2ccc(F)cc2)sc2c1CCCC2`: 0.42%; `CC(C)COC(=O)c1ccc2c(c1)/C(=C/Nc1ccc(S(N)(=O)=O)cc1)C(=O)N2`: 6.15%; `Cc1ccc2c(-c3ccnc(Nc4ccccc4)n3)c(-c3ccc(F)cc3)nn2n1`: 2.77%. On the same count and under the same terms, with `CS(=O)(=O)CCNCc1ccc(-c2ccc3ncnc(Nc4ccc(OCc5ccccc5)c(C(F)(F)F)c4)c3c2)o1` the figure was 2.7%; with `O=C(O[C@H]1CN[C@H](C#Cc2cc3ncnc(Nc4ccc(Cc5ccccc5)cc4)c3s2)C1)N1CCOCC1`, 1.88%.

For the molecule `COc1ccc2[nH]c3c4[nH]c5ccc(OC)cc5c4c4c(c3c2c1)C(=O)NC4=O`, the inhibition worked out at 6.62%. Same read-out and setting: with `COc1ccc2c(-c3ccnc(Nc4cccc(OC(F)(F)F)c4)n3)cnn2n1` the figure was 3.74%; with `CN1CCC(n2cnc(-c3ccc(F)cc3)c2-c2ccnc(N)n2)CC1`, 0.69%. Still for that read-out and setting: with `CN(C)CCOc1ccc(-c2nc(-c3ccncc3)c(-c3ccc4c(c3)CC/C4=N\O)[nH]2)cc1` the figure was 3.19%; with `COc1cc(N2CCN(C(C)C)CC2)ccc1Nc1nc(Nc2ccc(F)cc2C(N)=O)c2cc[nH]c2n1`, 4.69%; with `CNC(=O)c1cncc(/C=C/c2ccccc2Cl)c1`, 3.13%. The same measure, in the same setting: next, `[O-][S+]1CCN(Cc2ccc(-c3ccc4ncnc(Nc5ccc(OCc6cccc(F)c6)c(Cl)c5)c4c3)o2)CC1`: 2.9%.

Consider `COc1ccc(-c2nn3ncccc3c2-c2ccnc(Nc3ccc4c(c3)OCCO4)n2)cc1`, for which the inhibition is -0.09%.

Consider `FC(F)(F)c1cccc(-c2nn3ncccc3c2-c2ccnc(Nc3ccc4c(c3)OCCO4)n2)c1`, for which the inhibition turned out to be 0%.

Regarding `CNC(=O)c1cc(-c2ccc(F)cc2)cc(-c2ccc(S(=O)(=O)N3CCCC3)cc2)c1N`, the inhibition came out at 1.69%. On to `CNC(=O)c1cccc(C#Cc2cncnc2Nc2ccc(OCc3cccc(F)c3)c(Cl)c2)c1`, for which the inhibition stood at 0.98%. On the same count and under the same terms, next, `CCOc1ccc2c(-c3ccnc(Nc4cccc(C(F)(F)F)c4)n3)cnn2n1`: 1.46%. Same read-out and setting: with `CC(C)(CO)CNC(=O)c1ccc2c(c1)/C(=N/Nc1ccc(S(N)(=O)=O)cc1)C(=O)N2` the figure was 0.95%.
